# Only some compounds are listed: those with a hit (about 7.5% of all), similar ones and a draw of the others.
# TSHR antag = antagonists of human thyroid stimulating hormone receptor | activity change, negative = inhibition, % at 11.5 µM | TSHR-expressing cells, TSH-stimulated cAMP HTRF, 2 h; hits give low values | hit rate 0.2% among 330,000;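 active = activity change below a set negative limit, meaning inhibition stronger than a set level, cut at about -70% in these data; inconclusive = activity change between two set negative limits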
#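 TSHR-expressing cells, 200/well, pre-treated with compound, then stimulated with EC80 TSH (4nM final) for 2 hours at 37 deg C. cAMP measured by competitive HTRF: anti-cAMP cryptate antibody in lysis buffer plus cAMP-d2, read after 30 minutes at room temperature.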
# ELG1 DNA repair = blocks ELG1-dependent DNA repair in HEK293T cells | HEK293T ELG1-luciferase reporter, luminescence, 16 h; DNA damage induced by 5-fluorouridine | Potency, µM (titrated, usually from 46.1 µM), for inactives: top-dose activity change, negative = inhibition, hits mostly inhibitors | hit rate 2.3% among 330,000 | AID 504467; also: potency is read from the fitted curve at half-maximal effect; nearly all actives have a fitted effect of over 55% in size
#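 Step one: seed 2,000 cells per well. Step two: pin-transfer compound or DMSO alongside 5-fluorouridine. Step three: incubate 16 hr, 37 °C, 5% CO2. Step four: add ONE-Glo, wait 30 min, read luminescence.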
# B2AR arrestin = recruits beta-arrestin to the human beta2-adrenergic receptor | P07550 | beta-arrestin recruitment to beta2AR, cell-based reporter | Potency, µM (doses to about 46.1 µM), for the others: at the highest dose activation, most hits filed as activators | hit rate 0.02% among 330,000 | AID 492947;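 also: potency is read from the fitted curve at half-maximal effect; 0% = DMSO controls and full agonism = EC100 isoproterenol or metaproterenol; nearly all actives have a fitted effect of over 65% in size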
# Gal4-VP16 FLuc = Gal4-VP16 reporter inhibition counter-screen; Drosophila S2 Gal4-VP16 UAS-luciferase, luminescence, 20 h; Potency, µM (highest dose often 53.6 µM), inactives show at the top dose activity, negative = inhibition, hits mostly inhibitors; hit rate 3.5% among 310,000;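 also: Gal4-VP16 expression switched on by copper sulfate through the metallothionein promoter; potency is read from the fitted curve at half-maximal effect; nearly all actives have a fitted effect of over 50% in size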
# RORgamma inh = blocks mouse ROR gamma transcriptional activity. P51450. Drosophila S2 Gal4-RORgamma UAS-luciferase reporter, 20 h. Potency, µM (top dose mostly 53.6 µM), without a hit: top-dose activity change, negative = inhibition, usual class: inhibitors. hit rate 5.4% among 310,000; also: potency is read from the fitted curve at half-maximal effect; nearly all actives have a fitted effect of over 60% in size
# Target sequence (P51450 whole entry, looked up, the tested form may be a part): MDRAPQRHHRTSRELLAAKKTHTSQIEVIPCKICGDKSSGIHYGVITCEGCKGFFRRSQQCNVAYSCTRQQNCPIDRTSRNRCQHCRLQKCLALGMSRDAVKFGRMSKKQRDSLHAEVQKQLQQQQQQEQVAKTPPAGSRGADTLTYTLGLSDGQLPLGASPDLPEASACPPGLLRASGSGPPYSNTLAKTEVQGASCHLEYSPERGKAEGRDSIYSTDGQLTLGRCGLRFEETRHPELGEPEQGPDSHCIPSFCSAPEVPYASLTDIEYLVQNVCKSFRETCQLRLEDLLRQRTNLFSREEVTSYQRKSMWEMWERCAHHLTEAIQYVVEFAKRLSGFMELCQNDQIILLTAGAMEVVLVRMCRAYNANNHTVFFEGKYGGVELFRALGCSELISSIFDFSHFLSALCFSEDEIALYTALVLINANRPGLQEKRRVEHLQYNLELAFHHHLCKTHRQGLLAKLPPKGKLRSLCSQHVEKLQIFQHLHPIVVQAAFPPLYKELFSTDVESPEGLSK
#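 Schneider cells (Drosophila), stable Gal4 DBD–ROR gamma + UAS-luc; 1 hr cmpd preincubation; Cu2+ induction 700 uM final; 20 hr ambient; luminescence.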
# The depositor's hits bear a star; ? = inconclusive; nt = not tested or not shown; [ ] = remark or other dose. Unless noted, calls follow the shape of the dose curve; as a rule, active = well fitted curve in the direction sought with a large enough effect; inconclusive = small, poorly fitted or top-dose-only effect, or another doubt; inactive = no such curve, though single readings can be large; an effect the other way counts as inactive or inconclusive. Unless noted, % is scaled to controls: 0 for no effect and ±100 for the full control effect.
SMILES,TSHR antag,ELG1 DNA repair,B2AR arrestin,Gal4-VP16 FLuc,RORgamma inh
CC(C)c1ccc(N2C=Nc3ccc(C(C)C)cc3C2)cc1,-3,-9%,0%,?,7.9µM*
CCCc1nn2c(=O)cc(COc3ccc(NC(=O)c4ccco4)cc3)nc2s1,-5,-2%,0%,26%,-9%
COc1cccc(NC(=O)Cc2nnc(SCC(=O)NC3CCCC3)n2C)c1,7,11%,0%,-2%,0%
Cc1cc(N=Cc2c(O)n(-c3cccc(Cl)c3)c(=O)c3ccccc23)no1,-3,18µM*,-1%,-3%,15%
Cc1ccc(S(=O)(=O)N(C)CC(=O)N2CCN(Cc3ccc4c(c3)OCO4)CC2)cc1,-1,?,0%,?,?
CC(=O)OC[C@@H]1O[C@H](C/C=N\OC[C@@H](C)[C@H](OCc2ccccc2)C(C)C)C=C[C@@H]1OC(C)=O,nt,nt,nt,-2%[10 µM],-6%[10 µM]
COCCNc1nc(C)nc2c1nc(-c1ccccc1)n2CC1CCN(C)CC1,nt,nt,nt,5%,-11%
CCOc1ccc(NS(=O)(=O)c2ccc(C(=O)N3CCN(c4ncccn4)CC3)cc2)cc1,-27,7.3µM*,0%,?,-12%
Cc1ccc(NC(=O)c2ccc3ncsc3c2)cc1S(=O)(=O)N(C)C,-14,?,0%,7.1µM*,7.9µM*
CCCCC(=O)NCc1ccc2c(c1)cc(C)n2C,3,-12%,12%,-6%,26%
COC(=O)[C@@]1(Cc2ccccc2)[C@H]2c3cc(C(=O)N(C)C)n(Cc4cc(C)n(C)n4)c3C[C@H]2CN1C(=O)c1ccccc1,nt,nt,nt,-9%,11%
CCOC(=O)Cc1csc(SCC(=O)c2c(N)n(CC(C)C)c(=O)n(C)c2=O)n1,-31,5.2µM*,0%,10µM*,?
COc1ccc2[nH]cc(CCNc3nc(-c4c(C)noc4C)nc4ccccc34)c2c1,nt,nt,nt,7%,17%
Cc1ccc(N(CC(=O)NC2CCCCC2)C(=O)CCC(=O)Nc2nccs2)cc1,-6,-5%,0%,-5%,-3%
COc1ccc(C(C)=O)cc1CC(=O)Nc1ccccc1-c1ccccc1,3,12µM*,0%,2%,22%
COCCN(C(=O)CSc1n[nH]c(-c2ccccc2)n1)c1c(N)n(Cc2ccccc2)c(=O)[nH]c1=O,3,12%,0%,nt,nt
CC(=O)N(C)c1ccc(OCC(O)Cn2c(C)nc3ccccc32)cc1 (centres undefined),-2,9.2µM*,0%,16µM*,-34%
S=C1NCN(Cc2cccnc2)CN1Cc1ccccc1,6,13%,0%,4%,?
CCCC[C@@H](CN[C@H](C)CNC)NCC1CCC(C(C)(C)C)CC1 (some centres undefined),-4,?,0%,-24%,11µM*
COC(=O)c1cccc(NC(=S)NCc2ccc(F)cc2)c1,-2,-9%,0%,?,10µM*
Cc1ccc(NS(=O)(=O)c2c(C(=O)N3CCCCCC3)c(C)n(C)c2C)cc1C,-9,-5%,0%,-2%,6%
CCCCNC(=O)CSc1nc2ccc(N3CCOCC3)cc2c(=O)n1CCc1ccccc1,2,?,0%,7.9µM*,7.9µM*
Cc1nc(C(C)N(C)Cc2nc(-c3ccc4c(c3)OCO4)no2)c(C)s1 (centres undefined),-5,10%,0%,?,18µM*
Nc1ccc2c(c1)C(=O)C(=O)c1ccccc1-2,-79*,4.6µM*,-1%,2.8µM*,1.8µM*
CCOC(=O)N1CCN(S(=O)(=O)N2CCCC(C(=O)NCc3ccc(OC)cc3)C2)CC1 (centres undefined),3,-12%,0%,-5%,7%
CCOC(=O)c1ccccc1OC(=O)CS(=O)c1ccccc1[N+](=O)[O-] (centres undefined),5,-16%,0%,-8%,-20%
COc1cccc(C2(O)CC(C(F)(F)F)=NN2C(=O)c2ccccn2)c1 (centres undefined),2,?,0%,6.3µM*,1.6µM*
O=C1CCCC=C1[C@@H](O)CCOCc1ccccc1,nt,nt,nt,-6%[10 µM],25%[10 µM]
N#CCCN(Cc1cccnc1)C(=S)NC(=O)c1ccco1,-8,14%,0%,5%,-36%
C=CCN(CC=C)C(=O)CN1C(=O)NC(Cc2c[nH]c3ccccc23)C1=O (centres undefined),-3,-3%,0%,1%,-1%
